Source: publication PMC12136788
Where a chain is given by its changes, count along the chain named. Whole data set: some 24,000 sequences, median “enrichment r” near 0.99, cut for the highest 2% near 3.7. This is one part of a sample in which the highest values are shown more often than they occur.

B1: chr17:56552419:56552420:-_ENSMUSG00000013236_ENSMUST00000086828|mus_mus|mus_mus_mus_hu_False|1_48 (ssRNA)
RNA: GGGAGUUCUACAGUCCGACGAUCAAAAAAUACACUAUUUAAAAAAAAUGAAAUGUCACGGGAUACAGUUACACUGAGAGUUUUAAAAAAAAAUAAGAUUCUGGUCCCAGCCCAGUGUCCCCAGGCUGCAGAGCGGGGCAGAGGCAACAGAGGAUUGAGCAUCA
B2: chr17:56552419:56552420:-_ENSMUSG00000013236_ENSMUST00000086828|mus_mus|mus_mus_mus_hu_False|48_58 (ssRNA)
RNA: B1 RNA with G77C, G79C, U81A, C138A, A139G, G143C
B3: chr17:56552419:56552420:-_ENSMUSG00000013236_ENSMUST00000086828|mus_mus|mus_mus_mus_hu_False|48_48 (ssRNA)
RNA: B1 RNA with C138A, A139G, G143C
B4: chr17:56552419:56552420:-_ENSMUSG00000013236_ENSMUST00000086828|mus_mus|mus_mus_mus_hu_False|48_98 (ssRNA)
RNA: B1 RNA with U38A, U39A, C138A, A139G, G143C
B5: 35626089_35772405_348_CDS_ENSG00000108100_ENST00000265375|human|control|control (ssRNA)
RNA: GGGAGUUCUACAGUCCGACGAUCGUCCGUCUGAGAUUUACUGAGGAAUAUUGUGCUGGCCCGAGGAUGAUCUGAAGGAUUGAAUUCCAUGUUCAAAUCGUCUAUGUUCUCCCGGUCGCUGAUGUGCUGCAGGUUGCAGCCCGUCAACAGAGGAUUGAGCAUCA
B6: chr2:216981417:216981418:+_ENSG00000079246_ENST00000392132|hu_hu|hu_hu_hu_mus_True|18_98 (ssRNA)
RNA: GGGAGUUCUACAGUCCGACGAUCCUGAUACUGGUCCCCACCAGAAAGGGCAUUAUCAGUGCCAUCUGUGCCAUAGAGGACUAACGCAAUCUCAUCUUUGCUCUCCGAAAAUACCUGUCGCUGUACAAACAUAGUCAUCACUUUCAACAGAGGAUUGAGCAUCA
B7: chr11:48616917:48616918:+_ENSMUSG00000020372_ENSMUST00000020640|mus_mus|FALSE|FALSE (ssRNA)
RNA: GGGAGUUCUACAGUCCGACGAUCGACGAUGAUAGGGUUGCUGCUGUUCGGGGAGAAGCGGACACAAGACACCCAUUCUGAAUGACUCUCAUCCUGGACCGUGUACUUGCAGACACCCAGAGUAUUCCAUAACUUUAUGGUCUUCAACAGAGGAUUGAGCAUCA
B8: 23240013_23240133_1240_CDS_ENSG00000136243_ENST00000258742|human|control|control (ssRNA)
RNA: GGGAGUUCUACAGUCCGACGAUCACUACCAAAACCAGCCACAGAACUGCCACCUCCAAAGGCUGGGGCCACUGGAGCUCUGACAGGACCUGUUGCCAAGGAAGCUGGAAGUCCUGAAAAUCCAGGUGAUCCAAAACUGGAAGCCAACAGAGGAUUGAGCAUCA
B9: 157127611_157127731_2631_3pUTR_ENSMUSG00000026469_ENSMUST00000027741|mouse|control|control (ssRNA)
RNA: GGGAGUUCUACAGUCCGACGAUCAUUAAAAGUAGCUUUGUGGAGGAGGUGCUGCUCCAAGCUGCACUUUCCCUGCAAGUGCUGCCAGUGUCUCUGCACUGGCUAUGAAGGAAGGGAAAAACUCUCCAUAGAAACUGACAGAAACAACAGAGGAUUGAGCAUCA
B10: chr15:81680702:81680703:-_ENSMUSG00000048546_ENSMUST00000050467|mus_mus|motif|central (ssRNA)
RNA: GGGAGUUCUACAGUCCGACGAUCGAGAGAGAGUUGAGGCUAGGGCCAGACUUAUUUGGGUGGCAGGCCCUGAGAAGACAGCGGGGUUGGGGGUUGUGGACACGGGGGUGGAGGGUGGGGGGGUGUCAGCCUCUCCCUGUUUCACAACAGAGGAUUGAGCAUCA
B11: 34053828_34053948_230_3pUTR_ENSMUSG00000051390_ENSMUST00000053429|mouse|control|control (ssRNA)
RNA: GGGAGUUCUACAGUCCGACGAUCUGGUCACCUCAGGGAAGGACACGUGUACCACUGCAGCUGCCGGCAGAGGCAGUGGCGGUGGAGCCAGUGACAGAGGCAGUGGGAGUGUGGCCCCACUGGGUGACAGAGCAGACGGCUCCACAACAGAGGAUUGAGCAUCA
B12: chr7:143080189:143080190:+_ENSG00000159840_ENST00000392910|hu_hu|FALSE|FALSE (ssRNA)
RNA: GGGAGUUCUACAGUCCGACGAUCUGGGGCUCCAGGACUGAACUUGGAAGCCACAGGAGUAAACUUAGGAGUCACUGGAGAAAACUUAGGGGCUGGAGCCGGAGAUGAGGCUGGGGGCCCUCGGGGCUGGGUGUUAGCCAAAGACAACAGAGGAUUGAGCAUCA
B13: chr6:43255143:43255144:+_ENSG00000146216_ENST00000259750|hu_mus|FALSE|FALSE (ssRNA)
RNA: GGGAGUUCUACAGUCCGACGAUCUCCUAGGCCUCCCCUUCUUUCAAUCUCCAAACCUGGGUGUUGUUGGUCCUACGGCAGAAGGGAGACUGAGGGGGGCACCUACACUCACAGUUAGGUUGGUGGCAAGGGGCAGGCCCAGGGCAACAGAGGAUUGAGCAUCA
B14: chrX:71549400:71549401:+_ENSMUSG00000019087_ENSMUST00000019231|mus_hu|mus_mus_mus_hu_False|28_68 (ssRNA)
RNA: GGGAGUUCUACAGUCCGACGAUCGCAGUAGGAAGAGGGAAGCUCUUCAGUCCAGUGCGCUGCAGGGAGAAACAUGAACAACACGGACACCGUCCCACCCUCAACCCUCUCAGGUGUACAGGGUCACACAAUCUGGGUCAAAGACAACAGAGGAUUGAGCAUCA
B15: chr22:32879901:32879902:+_ENSG00000100225_ENST00000397426|hu_mus|hu_hu_hu_mus_False|78_78 (ssRNA)
RNA: GGGAGUUCUACAGUCCGACGAUCCUCUUCCAUACUCAUGGCAUCCUGAAUUGACUCAGCUUCAAAAUUUUGACUAGGCCCUUCCAUACUGUCAUCAGUCCAGGCAUCAAAUGGGGUGGCCUGUCCUUGGGAUGAAUCAGUCCCCAACAGAGGAUUGAGCAUCA
B16: chr14:67424093:67424094:-_ENSMUSG00000022048_ENSMUST00000022629|mus_hu|motif|central (ssRNA)
RNA: GGGAGUUCUACAGUCCGACGAUCGAGAGACGGGGUGUGGGGCCCCAAGGGGGACCCCAUGAACUGGCUGCUCCACAGUAACGGUCACAGGCUCUUAAAAAAAAAAACAAAAAAAAAAAAAGGAAGGAAGAAAGAAGUCUCAGACAACAGAGGAUUGAGCAUCA
B17: chr14:67424093:67424094:-_ENSMUSG00000022048_ENSMUST00000022629|mus_hu|FALSE|FALSE (ssRNA)
RNA: B16 RNA with G82U, G83A
B18: chr14:66974463:66974464:+_ENSMUSG00000022044_ENSMUST00000074523|mus_hu|mus_mus_mus_hu_False|88_88 (ssRNA)
RNA: GGGAGUUCUACAGUCCGACGAUCUUGUAGGACGACUUAUUCAGGGGAUCAGACAAGAAGCAGGAGCAGAACAAGGACACCAGCGGGAGCUCCUUCAUCUUCUCUUUGUAGGCAGCAAGGGUCAUGUUUCUGGGAUCUGGUGGCCAACAGAGGAUUGAGCAUCA
B19: chr8:73282188:73282189:+_ENSMUSG00000031840_ENSMUST00000034301|mus_hu|FALSE|FALSE (ssRNA)
RNA: GGGAGUUCUACAGUCCGACGAUCUAGGGUGUCAUCUGGCCCCUCUUCACAACUGACAACUGUGGAUGGGGGUGAAUUUUAAAAAAAGGCGGGGGGGGGGGGUUCAGGAGGGUGAGCGGUGAGUUCACGGGGCCACGAGACACCCAACAGAGGAUUGAGCAUCA

Target: T1, UNK ZnF1-3 (human, UniProt Q9C0B0 31-174)
T1 sequence: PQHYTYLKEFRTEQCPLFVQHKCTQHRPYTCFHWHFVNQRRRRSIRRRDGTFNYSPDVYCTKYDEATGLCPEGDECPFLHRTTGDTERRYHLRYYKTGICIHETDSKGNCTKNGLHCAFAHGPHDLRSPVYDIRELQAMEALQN
Experiment: nsRBNS (natural sequence RNA bind-n-seq); RBNS binding buffer (assumed for nsRBNS): 25 mM Tris pH 7.5, 150 mM KCl, 3 mM MgCl2, 0.01% Triton X-100, 500 ug/ml BSA, 20 U/ml SUPERase-In, 4 C; UNK is unkempt and MSI1 is Musashi-1; names of the RNAs are library labels; protein concentration not given here; high values mean tight binding

Row | Binder | binding signal
1 | B1 | 3.79 enrichment R
2 | B2 | 8.56 enrichment R
3 | B3 | 7.18 enrichment R
4 | B4 | 11.1 enrichment R
5 | B5 | 0.777 enrichment R
6 | B6 | 1.16 enrichment R
7 | B7 | 0.907 enrichment R
8 | B8 | 1.23 enrichment R
9 | B9 | 0.603 enrichment R
10 | B10 | 4.46 enrichment R
11 | B11 | 0.895 enrichment R
12 | B12 | 1.45 enrichment R
13 | B13 | 0.766 enrichment R
14 | B14 | 1.64 enrichment R
15 | B15 | 1.23 enrichment R
16 | B16 | 7.78 enrichment R
17 | B17 | 20.5 enrichment R
18 | B18 | 2 enrichment R
19 | B19 | 4.04 enrichment R
